Measured values taken from ChEMBL document CHEMBL3988442, “University of Dundee, Small-Polar-MMV Screening Library” (2021).
For some assays here: Potency and affinity values are given separately.

What was measured:
Design in all cases: scale not given: direction of the effect not stated beside the values
[1] = target: Protein translocase subunit SecA (Escherichia coli (strain K12)) (UniProt P10408); assay: Assay to Identify E. coli SecA ATPase Inhibitors; type: functional; conditions: 30 µM
[2] = target: T1, Ubiquitin-activating enzyme e1, putative (Leishmania donovani (strain BPK282A1)) (UniProt E9BSI1); assay: Leishmania donovani Ubiquitin Activating Enzyme (LdE1); type: functional; conditions: 30 µM
T1 sequence (whole entry): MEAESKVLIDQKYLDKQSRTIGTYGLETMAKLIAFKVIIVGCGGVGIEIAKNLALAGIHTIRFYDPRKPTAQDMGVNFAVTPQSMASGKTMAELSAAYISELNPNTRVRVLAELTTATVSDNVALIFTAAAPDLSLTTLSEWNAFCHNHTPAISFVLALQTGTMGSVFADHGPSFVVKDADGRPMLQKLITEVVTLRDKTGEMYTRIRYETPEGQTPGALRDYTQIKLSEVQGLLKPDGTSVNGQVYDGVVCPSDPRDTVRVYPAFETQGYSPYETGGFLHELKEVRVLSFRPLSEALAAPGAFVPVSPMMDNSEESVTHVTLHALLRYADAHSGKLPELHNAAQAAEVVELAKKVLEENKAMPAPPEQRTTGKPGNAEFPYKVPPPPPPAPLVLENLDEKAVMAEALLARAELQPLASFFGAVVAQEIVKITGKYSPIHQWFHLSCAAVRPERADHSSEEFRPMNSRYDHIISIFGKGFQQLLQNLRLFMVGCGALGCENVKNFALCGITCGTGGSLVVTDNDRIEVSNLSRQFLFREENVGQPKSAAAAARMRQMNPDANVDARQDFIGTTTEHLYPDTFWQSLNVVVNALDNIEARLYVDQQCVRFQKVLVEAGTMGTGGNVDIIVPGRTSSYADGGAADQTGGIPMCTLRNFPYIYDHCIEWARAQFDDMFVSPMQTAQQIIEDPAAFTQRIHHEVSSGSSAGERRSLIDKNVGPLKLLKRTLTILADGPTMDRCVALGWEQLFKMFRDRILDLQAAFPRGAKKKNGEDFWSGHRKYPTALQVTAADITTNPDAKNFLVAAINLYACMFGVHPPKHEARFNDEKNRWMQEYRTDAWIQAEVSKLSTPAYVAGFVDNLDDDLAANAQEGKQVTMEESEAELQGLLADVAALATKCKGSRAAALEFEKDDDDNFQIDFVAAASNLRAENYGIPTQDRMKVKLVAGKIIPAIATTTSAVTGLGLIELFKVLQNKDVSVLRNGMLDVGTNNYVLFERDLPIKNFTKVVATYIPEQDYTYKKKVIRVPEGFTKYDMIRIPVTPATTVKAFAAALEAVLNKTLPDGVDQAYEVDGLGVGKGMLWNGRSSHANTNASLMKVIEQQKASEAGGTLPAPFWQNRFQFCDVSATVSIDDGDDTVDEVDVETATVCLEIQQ

[3] = target: AMP-activated protein kinase, AMPK (Homo sapiens) (UniProt P54646+O43741+P54619+Q9UGJ0+Q9Y478+Q13131+Q9UGI9); assay: AMP-dependent Kinase enzyme assay. An in vitro enzyme assay that detects ADP turnover that is directly proportional to AMPK activity. This uses naive AMPK that is activated during the assay with MK-8722; type: functional; conditions: 30 µM
[4] = target: Sialic acid-binding Ig-like lectin 9 (Homo sapiens) (UniProt Q9Y336); assay: Hs-Siglec9 ALPHAscreen SOP 20170721; conditions: 10 µM
Chain of Sialic acid-binding Ig-like lectin 9 (Homo sapiens) (Q9Y336 whole entry): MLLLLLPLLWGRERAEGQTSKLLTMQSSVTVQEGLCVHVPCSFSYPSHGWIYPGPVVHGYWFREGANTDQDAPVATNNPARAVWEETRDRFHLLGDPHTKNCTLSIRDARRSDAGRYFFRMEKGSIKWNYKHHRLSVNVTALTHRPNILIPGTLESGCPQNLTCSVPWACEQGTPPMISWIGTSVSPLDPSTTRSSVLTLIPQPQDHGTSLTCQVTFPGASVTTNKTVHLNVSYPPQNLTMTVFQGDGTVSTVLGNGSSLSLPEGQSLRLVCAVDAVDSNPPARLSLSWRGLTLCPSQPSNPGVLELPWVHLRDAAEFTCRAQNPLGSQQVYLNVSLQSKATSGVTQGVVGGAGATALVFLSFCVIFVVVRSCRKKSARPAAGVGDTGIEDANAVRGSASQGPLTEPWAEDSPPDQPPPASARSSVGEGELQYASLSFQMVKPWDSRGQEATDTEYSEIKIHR

Trypanosoma cruzi = assay: Trypanosoma cruzi phosphomannomutase and mannose-1-phosphate guanylyltransferase assay; type: functional; conditions: 10 µM
[5] = target: T2, Arginase-2, mitochondrial (Homo sapiens) (UniProt P78540); assay: in vitro enzyme assay to detect the production of urea directly proportional to the activity of Arginase II; type: functional; conditions: 33.3 µM; also: in the data most compounds retested in dose-response had high values
T2 sequence (whole entry): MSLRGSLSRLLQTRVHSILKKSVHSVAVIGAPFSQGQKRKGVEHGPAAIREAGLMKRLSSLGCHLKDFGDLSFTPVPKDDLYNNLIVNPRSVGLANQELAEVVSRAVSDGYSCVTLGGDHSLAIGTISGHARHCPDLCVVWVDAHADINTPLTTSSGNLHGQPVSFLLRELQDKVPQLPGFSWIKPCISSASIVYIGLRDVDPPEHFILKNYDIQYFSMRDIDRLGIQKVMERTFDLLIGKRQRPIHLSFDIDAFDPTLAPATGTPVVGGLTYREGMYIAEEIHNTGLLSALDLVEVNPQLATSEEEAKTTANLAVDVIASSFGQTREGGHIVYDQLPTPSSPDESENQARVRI

[6] = target: T3, Proteasome subunit beta (Trypanosoma cruzi) (UniProt O96673); assay: Trypanosoma cruzi proteasome chymotrypsin-like activity (TcProtChymo) assay.; also: in the data most compounds retested in dose-response had high values; type: functional; conditions: 9.37 µM
T3 sequence (whole entry): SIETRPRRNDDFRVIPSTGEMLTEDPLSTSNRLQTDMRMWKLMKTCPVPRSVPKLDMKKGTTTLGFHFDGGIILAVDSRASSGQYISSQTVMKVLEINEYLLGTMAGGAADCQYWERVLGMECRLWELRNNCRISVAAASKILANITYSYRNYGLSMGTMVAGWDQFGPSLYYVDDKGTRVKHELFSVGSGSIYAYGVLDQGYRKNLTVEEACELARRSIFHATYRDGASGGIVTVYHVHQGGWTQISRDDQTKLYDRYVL

Homo sapiens = species: Homo sapiens; assay: To identify inhibition of the IFN signalling (Jak-Stat) pathway via expression of an eGFP reporter gene under the control of an IFN-stimulated response element (ISRE) containing MxA promoter.; type: functional; conditions: 30 µM
[7] = target: T4, Tyrosyl-tRNA synthetase, putative (Trypanosoma cruzi (strain CL Brener)) (UniProt Q4DSP6); assay: Trypanosoma cruzi tyrosyl tRNA synthetase (TcYRS) _High Tyrosine SOP; type: functional; conditions: 30 µM; also: in the data most compounds retested in dose-response had high values
T4 sequence (whole entry): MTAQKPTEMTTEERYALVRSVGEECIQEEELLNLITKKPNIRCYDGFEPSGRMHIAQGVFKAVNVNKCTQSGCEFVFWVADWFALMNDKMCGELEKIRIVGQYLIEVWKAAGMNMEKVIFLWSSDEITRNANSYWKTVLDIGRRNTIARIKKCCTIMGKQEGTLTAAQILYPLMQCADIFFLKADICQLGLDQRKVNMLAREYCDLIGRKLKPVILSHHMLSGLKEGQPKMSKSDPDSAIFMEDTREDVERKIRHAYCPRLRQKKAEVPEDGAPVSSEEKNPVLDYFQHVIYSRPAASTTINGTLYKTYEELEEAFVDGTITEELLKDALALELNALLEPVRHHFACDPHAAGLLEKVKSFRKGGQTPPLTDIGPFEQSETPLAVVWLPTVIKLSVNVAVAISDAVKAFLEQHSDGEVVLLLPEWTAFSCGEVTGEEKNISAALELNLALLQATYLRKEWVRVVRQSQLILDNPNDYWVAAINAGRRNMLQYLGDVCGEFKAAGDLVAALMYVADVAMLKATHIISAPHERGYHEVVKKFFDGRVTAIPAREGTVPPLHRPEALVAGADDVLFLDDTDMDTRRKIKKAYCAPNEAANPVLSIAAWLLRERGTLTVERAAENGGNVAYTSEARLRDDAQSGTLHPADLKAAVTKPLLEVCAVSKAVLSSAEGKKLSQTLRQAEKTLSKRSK

[8] = target: T4, Tyrosyl-tRNA synthetase, putative (Trypanosoma cruzi (strain CL Brener)); assay: Trypanosoma cruzi tyrosyl tRNA synthetase (TcYRS) SOP; type: functional; conditions: 30 µM
[9] = target: Chromo domain-containing protein 1 (Saccharomyces cerevisiae (strain ATCC 204508 / S288c) (Baker's yeast)) (UniProt P32657); assay: ScCHD-1 Enzyme Inhibition Assay; type: functional; conditions: 30 µM; also: in the data most compounds retested in dose-response had high values
Chain of Chromo domain-containing protein 1 (Saccharomyces cerevisiae (strain ATCC 204508 / S288c) (Baker's yeast)) (P32657 whole entry, the tested form may be a part): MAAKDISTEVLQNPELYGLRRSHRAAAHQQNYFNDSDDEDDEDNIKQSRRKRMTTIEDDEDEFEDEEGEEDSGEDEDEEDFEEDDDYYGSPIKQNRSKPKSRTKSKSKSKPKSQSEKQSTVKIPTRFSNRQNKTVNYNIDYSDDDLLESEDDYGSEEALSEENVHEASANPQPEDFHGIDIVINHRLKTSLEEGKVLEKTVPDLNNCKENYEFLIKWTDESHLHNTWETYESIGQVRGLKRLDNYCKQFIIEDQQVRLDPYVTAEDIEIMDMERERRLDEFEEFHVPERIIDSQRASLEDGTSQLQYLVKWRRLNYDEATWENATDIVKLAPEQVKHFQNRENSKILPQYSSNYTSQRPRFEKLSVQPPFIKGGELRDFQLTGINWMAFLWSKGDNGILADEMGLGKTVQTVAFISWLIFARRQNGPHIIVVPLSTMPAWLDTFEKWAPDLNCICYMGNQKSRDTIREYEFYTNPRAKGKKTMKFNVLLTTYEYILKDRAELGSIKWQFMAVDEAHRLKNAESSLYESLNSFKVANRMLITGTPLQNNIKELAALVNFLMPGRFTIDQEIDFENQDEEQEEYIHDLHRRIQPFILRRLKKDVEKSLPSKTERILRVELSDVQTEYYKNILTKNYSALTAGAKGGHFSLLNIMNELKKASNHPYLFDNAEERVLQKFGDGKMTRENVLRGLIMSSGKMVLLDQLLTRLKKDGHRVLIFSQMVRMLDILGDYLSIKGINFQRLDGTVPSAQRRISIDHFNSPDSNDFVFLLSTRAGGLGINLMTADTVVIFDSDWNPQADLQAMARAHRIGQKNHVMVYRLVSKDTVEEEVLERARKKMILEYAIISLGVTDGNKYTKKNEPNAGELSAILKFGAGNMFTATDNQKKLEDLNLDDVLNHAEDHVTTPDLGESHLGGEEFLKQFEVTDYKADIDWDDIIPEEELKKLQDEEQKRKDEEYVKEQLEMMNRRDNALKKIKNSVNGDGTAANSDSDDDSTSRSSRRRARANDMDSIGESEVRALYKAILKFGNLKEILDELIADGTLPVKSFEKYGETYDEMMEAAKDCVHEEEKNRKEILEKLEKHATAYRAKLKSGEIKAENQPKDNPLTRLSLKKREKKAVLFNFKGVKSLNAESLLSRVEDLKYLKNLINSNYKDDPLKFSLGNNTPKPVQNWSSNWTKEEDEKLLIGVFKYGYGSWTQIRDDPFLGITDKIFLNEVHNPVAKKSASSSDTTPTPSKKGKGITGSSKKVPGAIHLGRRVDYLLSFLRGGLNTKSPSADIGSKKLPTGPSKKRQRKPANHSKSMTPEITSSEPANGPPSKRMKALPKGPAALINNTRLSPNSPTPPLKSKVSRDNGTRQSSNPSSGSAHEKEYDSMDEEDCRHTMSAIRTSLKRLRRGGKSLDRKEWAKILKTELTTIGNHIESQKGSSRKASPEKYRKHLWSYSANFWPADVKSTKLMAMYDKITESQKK

Chain of Protein translocase subunit SecA (Escherichia coli (strain K12)) (P10408 whole entry): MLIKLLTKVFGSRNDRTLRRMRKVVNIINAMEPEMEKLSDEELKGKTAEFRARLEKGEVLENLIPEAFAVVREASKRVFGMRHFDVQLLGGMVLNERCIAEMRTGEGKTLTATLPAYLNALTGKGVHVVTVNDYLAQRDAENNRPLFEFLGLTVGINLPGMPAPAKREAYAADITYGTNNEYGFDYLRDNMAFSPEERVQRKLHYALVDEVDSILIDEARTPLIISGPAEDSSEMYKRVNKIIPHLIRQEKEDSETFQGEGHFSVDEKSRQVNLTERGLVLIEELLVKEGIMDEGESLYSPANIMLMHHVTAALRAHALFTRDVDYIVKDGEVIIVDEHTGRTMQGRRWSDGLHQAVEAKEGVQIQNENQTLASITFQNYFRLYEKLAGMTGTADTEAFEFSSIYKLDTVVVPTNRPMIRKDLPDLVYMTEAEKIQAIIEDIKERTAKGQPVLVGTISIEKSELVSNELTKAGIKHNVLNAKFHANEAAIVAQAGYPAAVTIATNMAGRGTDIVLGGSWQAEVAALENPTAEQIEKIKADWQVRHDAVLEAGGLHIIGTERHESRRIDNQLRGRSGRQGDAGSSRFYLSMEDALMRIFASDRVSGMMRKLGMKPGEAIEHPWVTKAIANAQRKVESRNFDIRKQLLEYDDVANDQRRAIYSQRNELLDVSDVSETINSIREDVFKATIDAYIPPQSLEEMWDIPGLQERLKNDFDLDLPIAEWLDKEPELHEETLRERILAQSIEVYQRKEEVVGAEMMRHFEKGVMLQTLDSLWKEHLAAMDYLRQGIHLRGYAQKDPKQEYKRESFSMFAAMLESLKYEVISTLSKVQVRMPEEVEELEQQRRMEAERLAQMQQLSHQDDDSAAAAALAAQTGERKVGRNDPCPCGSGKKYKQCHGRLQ

| Structure (SMILES) | Percent Effect [1] [%] | Percent Effect [2] [%] | Percent Effect [3] [%] | Percent Effect [4] [%] | Percent Effect (Trypanosoma cruzi) [%] | Percent Effect [5] [%] | Percent Effect [6] [%] | Percent Effect (Homo sapiens) [%] | Percent Effect [7] [%] | Percent Effect [8] [%] | Percent Effect [9] [%] |
| --- | --- | --- | --- | --- | --- | --- | --- | --- | --- | --- | --- |
| Cc1nn(C)c(N2CCOCC2)c1CNCc1ccnc(N(C)C)c1 | -1.81 | 10.4 | -5.9 | -0.165 | -2.64 | 0.21 | 10.6 | 25.3 | 3.81 | 14.1 | -2.85 |
| CC(C)c1noc(C(C)N2CCN(Cc3ccccc3C#N)CC2)n1 (configuration not stated) | -0.614 | -2.63 | -8.38 | 2.79 | 4.58 | -2.52 | 3.81 | 10.1 | -3.45 | 3.7 | 2.36 |
| Cc1nn(C)c(Cl)c1C1CCCN1C(=O)c1ccc2c(c1)OCO2 (configuration not stated) | -1.18 | -2.7 | -7.03 | -0.722 | -5.38 | -2 | -0.901 | 13.8 | 0.493 | -6.17 | 0.203 |
| Cc1cccc(C(=O)N2CCN(S(C)(=O)=O)[C@@H](C)C2)c1C | -5.53 | -2.74 | 15.2 | -4.05 | -1.57 | -2.27 | 0.71 | 9.6 | 0 | 0 | 0.913 |
| NC(=O)CCN1CCC(C(=O)c2cc(F)ccc2F)CC1 | -1.09 | 7.89 | -2.87 | -1.51 | 3.21 | -5.92 | 0.671 | -0.792 | 3.19 | 2.6 | -16 |
| COc1c(CNC2CCN(C(=O)C3CC3)CC2)c(C(C)C)nn1C | -4.71 | 21.1 | -4.53 | -2.41 | -4.95 | 1.44 | -0.0846 | 15.4 | 6.4 | 18.5 | -3.47 |
| CC(C)N1CCC(NCc2cccnc2N(C)C)CC1 | -6.06 | 5.33 | -3.18 | 0.114 | 0.487 | 2.6 | 7.15 | 0.898 | -0.546 | 8.64 | -4.8 |
| CN(C)C(=O)C1CN(Cc2c[nH]cn2)CCN(C2CCOCC2)C1 (configuration not stated) | -7.04 | 12.2 | 8.74 | 1.93 | 0.198 | 8.12 | 6.24 | 15.9 | 6.45 | 16.9 | -11.5 |
| COCCN(Cc1ccc(F)cc1Cl)C(=O)c1ccc(=O)[nH]n1 | -4.94 | 6.94 | -10.2 | 29.6 | 4.37 | 6.18 | 10.3 | -2.22 | 2.1 | 5.13 | -5.81 |
| COCCNC(=O)CCc1c(C)nn(-c2nc(C)c(C)c(=O)[nH]2)c1C | 0.376 | 7.79 | -3.21 | -3.83 | -7 | 23.9 | 8.01 | 4.73 | 8.47 | 14.1 | -7.76 |
| CCN1CCn2c(C)cnc2C12CCN(C(=O)c1ccc(Cl)cc1)CC2 | -4.5 | 10.7 | 9.36 | -7.09 | -6.95 | -59 | 11.1 | 4.01 | 2.08 | 10 | -6.26 |
| CCCc1cc(NC2CCc3ncnn3C2)n2ncnc2n1 (configuration not stated) | -4.43 | 5.48 | 7.3 | -5.57 | -2.74 | -0.455 | 10.1 | 17.2 | 2.15 | 7.5 | -3.04 |
| Cc1cnn(CC2CN(Cc3cccc(C(=O)N(C)C)c3)CCO2)c1 (configuration not stated) | -2.21 | 23.4 | -1.81 | 0.495 | 3.56 | -7.83 | 14.7 | 14.3 | 7.77 | 19.5 | -9.57 |
| Cc1cc(C)cc(N(C)S(=O)(=O)c2cc(C(=O)O)cs2)c1 | -3.42 | 5.41 | -10.8 | 15.8 | 5.57 | -5.21 | 0 | 12.5 | -1.48 | 3.7 | -4.94 |
| CC(C)n1ccnc1C1CCN(Cc2ccc(Cl)s2)CC1 | -4.43 | 7.79 | 1.43 | 13.8 | 7.96 | 6.9 | 6.99 | 9.49 | 8.6 | 16.1 | -1.15 |
| CC(C)S(=O)(=O)NCC1CCCN(C(=O)c2ccc3c(c2)CCC3)C1 (configuration not stated) | -5.88 | 5.48 | 5.06 | -5.74 | 0.588 | -2.27 | 7.28 | 16.7 | 1.07 | 7.5 | -5.72 |
| c1cc(CNCC2CNc3ccnn3C2)cc(N2CCCCC2)n1 (configuration not stated) | -3.28 | 19 | -11.8 | -8.9 | 13 | -2.8 | 27.1 | 1.88 | 13.5 | 22.8 | -27.6 |
| CC(=O)c1cc(CN2C[C@H]3CC[C@@H]2CN(S(=O)(=O)N(C)C)C3)cs1 | -5.56 | 15.3 | -10.7 | 36 | 7.68 | 6.18 | 5.96 | 4.65 | 7.37 | 10.3 | -3.04 |
| COCCC(=O)N1CCC2(CN(Cc3ccc(OC)c(F)c3)C2)C1 | 1.99 | 13.7 | -3.76 | 8.62 | 5.16 | 0.399 | 6.42 | -17.9 | 6.25 | 18.5 | -0.472 |
| c1cncc(COCC2CN(Cc3ccco3)Cc3ccnn3C2)c1 (configuration not stated) | -3 | 13.5 | -6.55 | 4.29 | -0.0978 | 6.2 | 5.06 | 9.51 | 7.53 | 13.6 | -2.33 |
| Cc1occc1C(=O)N1CCC2(CCN(Cc3nccs3)C2)CC1 | -3.24 | 2.6 | 0.489 | 3.8 | 3.83 | -8.28 | -1.66 | -23.6 | 0 | -3.7 | 6.12 |
| NC(=O)c1nnn(-c2ccc(Br)cc2)n1 | -5.42 | 18.2 | -6.83 | -10.8 | 7.59 | 3.23 | 11.5 | 17.2 | 5.29 | 6.41 | -9.19 |
